Hit rate of the full screen: of about 310,000 compounds, about 3,900 (1.3%) were called active.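 The calls were made as follows: active = compounds whose thallium flux B-score, printed positive for inhibition, exceeds three library SD while starting fluorescence stays within three; inactive = the rest.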 Many of the other results were omitted from the sample, so actives are more common in it than they were.
Target: Potassium voltage-gated channel subfamily KQT member 1 (Homo sapiens) (UniProt P51787)
Sequence (P51787 whole entry, looked up): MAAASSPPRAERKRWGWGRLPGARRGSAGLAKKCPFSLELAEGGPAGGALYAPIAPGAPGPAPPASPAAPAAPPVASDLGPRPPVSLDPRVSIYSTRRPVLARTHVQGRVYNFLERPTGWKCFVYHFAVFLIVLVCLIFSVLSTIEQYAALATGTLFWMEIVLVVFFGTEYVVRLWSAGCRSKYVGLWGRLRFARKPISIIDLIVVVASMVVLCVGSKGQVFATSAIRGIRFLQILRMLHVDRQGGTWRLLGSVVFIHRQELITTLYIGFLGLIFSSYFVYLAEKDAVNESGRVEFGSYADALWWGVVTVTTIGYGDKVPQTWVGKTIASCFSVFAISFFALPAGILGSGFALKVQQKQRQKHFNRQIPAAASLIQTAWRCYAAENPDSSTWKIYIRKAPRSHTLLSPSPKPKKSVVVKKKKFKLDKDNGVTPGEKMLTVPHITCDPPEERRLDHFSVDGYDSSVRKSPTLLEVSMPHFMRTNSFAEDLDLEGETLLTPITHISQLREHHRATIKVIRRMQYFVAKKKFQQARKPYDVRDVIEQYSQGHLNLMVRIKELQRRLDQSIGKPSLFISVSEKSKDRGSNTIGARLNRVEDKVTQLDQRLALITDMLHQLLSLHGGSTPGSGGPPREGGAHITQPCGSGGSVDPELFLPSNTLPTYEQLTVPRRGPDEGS
Experiment: KCNQ1 potassium current blockers – cell-based, thallium flux, high-throughput, primary screen (AID 2642);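 also: channel opened by potassium depolarization with thallium stimulus after 20 min compound exposure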
Settings: CHO-K1 KCNQ1, FluxOR thallium flux fluorescence, at 10 µM; stronger effect = higher value

B-score, active:
Cc1cccc(NC(=S)Nc2ccc(Br)cc2)c1 6, CC(C)OCCCNc1ncnc2c1[nH]c1ccc(F)cc12 9, Cc1cccc(N2CCN(C(=O)c3cnn4c(C(F)F)cc(-c5ccccc5)nc34)CC2)c1C 7, Fc1ccc(N2N=C(c3cccs3)CC2c2ccco2)c(F)c1 (configuration not stated) 6, Cc1ccc(S(=O)(=O)Nc2ccc3ncccc3c2)cc1 6, CCOC(=O)c1cnc(SC)nc1Sc1ccc(Cl)cc1Cl 6, Cc1nnc(SC(C(=O)Nc2cc(Cl)cc(Cl)c2)c2ccccc2)[nH]c1=O (configuration not stated) 8, O=C(COC(=O)/C(=C/c1cccs1)c1cccs1)NCc1ccccc1Cl 7, CCOC(=O)c1ccc(NC(=O)Cn2cnc3cc(C)c(C)cc32)cc1 7, O=C(CCN1c2ccccc2Sc2ccccc21)Nc1ccccc1 12, CCCN1Cc2cccc(C(=O)NCc3ccccc3)c2C1=O 8, Cc1ccc(-c2nc(-c3cccnc3)sc2CC(=O)Nc2ccc(C)c(Cl)c2)cc1 11, CC(=O)N(C1=C(Cl)C(=O)c2ccccc2C1=O)c1ccc(C(=O)O)cc1 17, Fc1ccc2[nH]c3c(N4CCSCC4)ncnc3c2c1 8, Cn1nc(-c2ccc(Cl)cc2)c2cc(C(=O)NCc3ccco3)sc21 6, Cc1nc2ccccc2cc1OCc1ccc(F)cc1 11, CCc1ccc2c(c1)C1(NN=C(c3ccccc3)S1)C(=O)N2 (configuration not stated) 11, Cc1cccc(-c2nc3ccc(C(=O)NCCN4CCN(C)CC4)cc3nc2-c2cccc(C)c2)c1 7, CCCC(=O)N1CCN(c2nnc(-c3ccc(C)cc3)c3ccccc23)CC1 7, COc1ccc(C(=O)NC2CCCc3c2cnn3-c2cccc(C)c2C)c(OC)n1 (configuration not stated) 11

B-score, inactive:
CCOc1cc(NC(=S)NCCCN(C)C)c(OCC)cc1NC(=O)C1CC1, O=C(N/N=C/c1cc2c(cc1Br)OCO2)C1COc2ccccc2O1 (configuration not stated), COC1=CCC2([N+](=O)[O-])CN(CC(=O)O)CC1([N+](=O)[O-])C2 (configuration not stated), COC(=O)c1ccc(S(=O)(=O)N2CCc3ccccc3C2)cc1, NC(=O)c1cc(-c2cccnc2)nc2ccc(Br)cc12, COc1ccc(CN(C)C(C)C(=O)NC2CCCc3ccccc32)cc1 (configuration not stated), Cc1ccc(C(=O)NCC(=O)NCc2cc(=O)n(C)c(=O)n2C)cc1, CCCc1nn2c(=O)cc(CSCC(=O)Nc3cccc(C)c3)nc2s1, CCOc1ccc(OCCSc2nc3ccccc3n2CC(=O)O)cc1, S=C(NN=C1CCN(Cc2ccccc2)CC1)NC1CCCCC1, CN1CCN(CC(=O)Nc2cccc([N+](=O)[O-])c2)CC1, C=CCC1(CC=C)CCCN1C(=O)CC1C(=O)NCCN1Cc1ccccc1OC (configuration not stated), Cc1ccccc1NS(=O)(=O)CCCCC(Cl)(Cl)Cl, C=CCn1c(Cn2nnc3ccccc32)nnc1SCC(=O)N/N=C/c1cc(Br)cc(OC)c1O, OCCN1CCN(c2nnc(-c3ccccc3)c3ccccc23)CC1, CC(=O)Nc1ccc(N2C(=O)CCC2=O)cc1C, COc1ccc(S(=O)(=O)N2CCN(C(=S)NCC3CCCO3)CC2)cc1OC (configuration not stated), O=S(=O)(c1ccccc1)N1CCc2ccccc21, CC[C@@]12C(=O)N(c3ccccc3)C(=O)N1[C@H](c1ccc(Br)cc1)[C@@H]1C(=O)N(C(C)(C)C)C(=O)[C@@H]12, CCN(Cc1nc2ccccc2c(=O)[nH]1)Cc1cc(=O)oc2cc(C)c(C)cc12, CCOC(=O)CCc1c(C)c(C#N)c2[nH]c3ccccc3n2c1=O, CCOC(=O)c1sc(NC(=O)CSc2nc(C)cc(C(F)(F)F)n2)c(C#N)c1C, Cc1ccc(OCC(=O)Nc2ccccc2C(=O)NC2CC2)cc1C, COCCn1c(SCC(=O)Nc2cc(OC)ccc2OC)nc2c(c1=O)SC(C)C2 (configuration not stated), O=C(Nc1nnc(COc2ccccc2)s1)Nc1ccccc1F, C=CCn1c(SCc2ccc(C(=O)NCCO)cc2)nc2ccccc2c1=O, COc1ccc(OC)c(CCNC(=O)CCn2ccc3cc(S(=O)(=O)N4CCCC4)ccc32)c1, COC(=O)c1cc(NC(=O)c2ccco2)ccc1N1CCOCC1, CCOC(=O)CC1COCCN1C(=O)c1cc(COc2ccc(F)c(F)c2)on1 (configuration not stated), CCN(C(=O)COC(=O)c1sccc1C)c1c(N)n(Cc2ccccc2)c(=O)[nH]c1=O, COc1cccc(N(CC(=O)NC2CCCC2)C(=O)Cn2nnc(-c3ccc(C)o3)n2)c1, CCOc1ccc(CN2CCN(CCCc3ccccc3)C(CCO)C2)cc1 (configuration not stated), Cc1nn2c(c1-c1ccccc1)N=C(c1ccco1)CC2c1ccccc1 (configuration not stated), O=C1OC(OC(=O)c2ccccc2Br)C(N2CCOCC2)=C1Cl (configuration not stated), COc1ccc(/C=N/n2c(C)cc(C)cc2=O)cc1, Cc1occc(=O)c1OCc1ccc(F)cc1, Oc1cccc(/C=N/Nc2ccc(Cl)nn2)c1O, COc1ccc(/C=C(\NC(=O)c2ccc(OCC(C)C)cc2)C(=O)OCc2ccco2)cc1, CCOC(=O)C1CCN(c2ncnc3c2c(-c2ccccc2)cn3-c2ccc(C)cc2)CC1, S=C(Nc1cccnc1)Nc1ccccn1, COCc1c(C(=O)OCc2c(C)noc2C)oc2ccccc12, Cc1cccc(N2CCN(C(c3ccc(N(C)C)cc3)c3nnnn3C(C)(C)C)CC2)c1C (configuration not stated), CCNS(=O)(=O)c1ccc(NC(=O)Nc2cccc(OC)c2)cc1, COc1ccc(N2CCN(C(=O)c3cn(C)c4ccc(S(=O)(=O)N5CCOCC5)cc4c3=O)CC2)cc1, CCOC(=O)c1cc2sccc2n1Cc1ccc(C#N)cc1, COc1ccc(OC)c2[nH]c(=O)c(CCNC(=O)C(=O)c3c[nH]c4ccccc34)cc12, COc1ccc(S(=O)(=O)N(CC(=O)N/N=C/c2ccc(C(=O)O)cc2)Cc2ccccc2)cc1OC, NC(=O)C1CCN(C(=O)CC2C(=O)NCCN2Cc2cccc(Oc3ccccc3)c2)CC1 (configuration not stated), COc1ccccc1CC(=O)NCCc1c[nH]c2ccccc12, O=C(CCC(=O)c1cccs1)Nc1nc2ccccc2s1, Fc1ccc(/C=N/n2c(COc3ccccc3)n[nH]c2=S)cc1, CCn1c(SCC(=O)Nc2ccc(OC)c(OC)c2)nnc1-c1c[nH]c2ccccc12, Cc1nc([N+](=O)[O-])nn1C12CC3CC(CC(Br)(C3)C1)C2, CCn1cc(CNC(=O)c2cc([N+](=O)[O-])c(C)c([N+](=O)[O-])c2)cn1, CCC(=O)N1CCC(C(N)=O)(N2CCCCC2)CC1, O=C(NC1CC1)C1=C[C@H](c2c[nH]c3ccccc23)C[C@H](OCc2ccc(CO)cc2)O1, CCOC(=O)C1(Cc2ccccc2C(F)(F)F)CCN(C(=O)c2cc(C)n(C)n2)CC1, COc1ccccc1NC(=O)C[n+]1ccccc1, CCc1cc(=O)oc2cc(C)cc(OCC(=O)N3CCC[C@@H]3C(=O)O)c12, COc1ccc(CC(=O)N/N=C/c2cc([N+](=O)[O-])cc(Br)c2O)cc1, COc1ccccc1N1CCN(c2ccc([N+](=O)[O-])nc2)CC1, CCOC(=O)CC1C(=O)NCCN1c1nc2c(C)cccn2c(=O)c1/C=C1\SC(=S)N(C(C)CC)C1=O (configuration not stated), CC(C)CNc1ncnc2c1cnn2Cc1ccc(Cl)cc1, CC(C)(O)C#Cc1ncc(C(F)(F)F)cc1Cl, COc1ccc(CNC(=O)c2c[nH]c3c(OC)cc(OC)cc3c2=O)cc1, Cc1cc(CNC(=O)c2cccc([N+](=O)[O-])c2)c2ccccc2n1, CCCc1ccc(-c2c(C)sc(NC(=O)c3ccnn3C)c2C#N)cc1, COc1ccc(S(=O)(=O)NCCc2c[nH]c3ccccc23)cc1OC, COC(=O)[C@H](Cc1ccccc1)NC(=O)Nc1ccc(OC)cc1, CC(C)CC(=O)N1CCN(Cc2ccccc2Br)CC1, O=C(CCC1CCCCC1)Nc1cc(C(F)(F)F)ccc1N1CCOCC1, CN(C)CCCN(C(=O)c1ccc(S(=O)(=O)N2CCCc3ccccc32)cc1)c1nc2ccc(F)cc2s1, CCCN(CC1COc2ccccc2O1)C(=S)Nc1ccc(C)cc1 (configuration not stated), Cc1ccccc1Cn1c(=O)[nH]c2ccccc21, CCC(=O)Nc1nc(C)c(C(=O)Nc2cccc(Cl)c2)s1, Cc1ccc(-n2ncc3c2CCCC3NC(=O)c2cnccn2)cc1C (configuration not stated), Cc1nc2ccc(C(=O)N3CCN(c4ccccc4)CC3)cc2s1, COc1ccc(Nc2ncnc3sc(C)cc23)cc1, Fc1ccccc1COc1cccc2cccnc12, Cc1c(C(=O)NCCCc2ccccc2)cccc1[N+](=O)[O-], Cc1ccc(Cl)cc1NC(=O)C1CCCN(c2cnccn2)C1 (configuration not stated), O=C1N(c2ccccc2)C(=Nc2ccccc2)SC12CC2, CCOc1ccc(S(=O)(=O)N2CCN(C(=S)NCC3CCCO3)CC2)cc1 (configuration not stated), COC(=O)c1c(NC(=O)COC(=O)[C@@H](NS(=O)(=O)c2ccccc2)C(C)C)sc2c1CCC2, COc1ccc(CN(C)C(=O)Cc2c[nH]c3ccccc23)c(OC)c1OC, CC1Cc2ccccc2N1S(=O)(=O)c1ccc(Cl)nc1 (configuration not stated), Fc1cccc(Cl)c1CSc1ccc(-c2ccco2)nn1

— PubChem BioAssay AID2642 (Johns Hopkins Ion Channel Center, 2010)
